# From PubChem BioAssay AID504546 (Broad Institute, 2011)
# Records with an inconclusive call do not appear. Active and inactive are the calls of the source.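 Rule for the calls: active = every repeat run fits a falling-signal curve with half-maximal potency within ten times top tested dose; inconclusive = runs disagree, or flat moderate drop, or poor fit; inactive = every run inactive, including signal moving upward.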
# Assay: ADP-Glo luciferase signal interference – biochemical, luminescence, cherry-picked samples, set 2, artefact control for CDK5 inhibitor project, dose response (AID 504546)
# Conditions: ADP-Glo detection reagent counter screen, 5 uM ADP; series mostly up to 30 µM
row,Compound,outcome
1,COc1cc2ccccc2ccc1=NO,inactive
2,COc1ccc(S(=O)(=O)Nc2c(C(=O)O)[nH]c3ccc(OC)cc23)c(OC)c1,inactive
3,O=C1Nc2cc(C(=O)N3CCC(N4CCCCC4)CC3)ccc2S/C1=C\c1ccccc1,inactive
4,S=C(c1ccc(OCc2ccccc2)cc1)N1CCCC1,inactive
5,COc1cc(OC)c(C(=O)N2CCN(c3ccccn3)CC2)cc1OC,inactive
6,O=c1c(O)c(-c2ccc(O)c(O)c2)oc2cc(O)ccc12,inactive
7,Oc1[nH]c2ccccc2c1C1=NCCCCC1,inactive
8,Nc1ccc2c(c1)C(=NO)c1ccccc1-2,inactive
9,Oc1ccc(-c2nc(-c3ccc(O)c(O)c3)cs2)cc1,inactive
10,CC1(C)Cc2c(ccc3ccccc23)C(=O)N1,inactive
11,O=c1c(O)cccc2cc(O)c(O)c(O)c12,inactive
12,Cc1nn(-c2ncccn2)c2c1C(=O)CC(C)(C)C2Br (centres undefined),inactive
13,Cc1[nH][nH]c(=O)c1C(c1ccccc1[N+](=O)[O-])C(C#N)C#N (centres undefined),inactive
14,Cc1nn(-c2ccc(Cl)cn2)c2c1C(=O)CC(C)(C)C2Br (centres undefined),inactive
15,CC(C)[C@H](CO)N(Cc1cccc(F)c1)c1nc(Nc2cccc(Cl)c2)c2ncn(C(C)C)c2n1,inactive
16,CC(C)n1cnc2c(NCc3ccc(S(N)(=O)=O)cc3)nc(NCc3ccc(S(N)(=O)=O)cc3)nc21,inactive
17,COc1ccc2ccc3ccc(OC)c(OC(C)=O)c3c2c1,inactive
18,Cc1ccc2nc(NCc3ccccc3)c(C#N)cc2c1,inactive
19,Nc1nc(Nc2cccc(F)c2)nc(NCCO)c1[N+](=O)[O-],inactive
